Our source for the inhibition values is ChEMBL document CHEMBL1961873, “Compounds: GSK PKIS; Assays: Nanosyn kinase panel” (2012).

The target of assay [1] is T1, Tyrosine-protein kinase ITK/TSK (Homo sapiens) (UniProt Q08881).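 Note: values are mean percent inhibition of ITK from the GSK PKIS screen.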
T1 sequence (whole entry): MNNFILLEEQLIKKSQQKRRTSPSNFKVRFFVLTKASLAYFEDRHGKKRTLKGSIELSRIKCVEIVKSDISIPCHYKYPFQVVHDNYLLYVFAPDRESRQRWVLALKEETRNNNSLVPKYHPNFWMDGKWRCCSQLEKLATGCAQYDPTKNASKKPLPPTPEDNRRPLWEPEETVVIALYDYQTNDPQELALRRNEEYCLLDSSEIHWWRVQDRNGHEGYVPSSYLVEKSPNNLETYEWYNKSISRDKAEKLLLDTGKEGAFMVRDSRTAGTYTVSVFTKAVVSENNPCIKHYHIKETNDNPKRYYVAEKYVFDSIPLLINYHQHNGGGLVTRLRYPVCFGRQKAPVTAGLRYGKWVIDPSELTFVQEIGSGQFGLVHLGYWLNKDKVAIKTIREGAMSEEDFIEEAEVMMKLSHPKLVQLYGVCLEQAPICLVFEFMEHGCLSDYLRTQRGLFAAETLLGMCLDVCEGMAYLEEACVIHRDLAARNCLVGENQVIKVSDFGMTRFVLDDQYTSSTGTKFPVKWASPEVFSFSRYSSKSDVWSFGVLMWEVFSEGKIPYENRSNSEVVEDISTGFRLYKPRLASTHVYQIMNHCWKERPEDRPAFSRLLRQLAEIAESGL
The note with it: at 1 µM.

The target in assay [2] is Tyrosine-protein kinase JAK1 (Homo sapiens) (UniProt P23458). The note with it: at 0.1 µM.
Tyrosine-protein kinase JAK1 (Homo sapiens), sequence (P23458 whole entry): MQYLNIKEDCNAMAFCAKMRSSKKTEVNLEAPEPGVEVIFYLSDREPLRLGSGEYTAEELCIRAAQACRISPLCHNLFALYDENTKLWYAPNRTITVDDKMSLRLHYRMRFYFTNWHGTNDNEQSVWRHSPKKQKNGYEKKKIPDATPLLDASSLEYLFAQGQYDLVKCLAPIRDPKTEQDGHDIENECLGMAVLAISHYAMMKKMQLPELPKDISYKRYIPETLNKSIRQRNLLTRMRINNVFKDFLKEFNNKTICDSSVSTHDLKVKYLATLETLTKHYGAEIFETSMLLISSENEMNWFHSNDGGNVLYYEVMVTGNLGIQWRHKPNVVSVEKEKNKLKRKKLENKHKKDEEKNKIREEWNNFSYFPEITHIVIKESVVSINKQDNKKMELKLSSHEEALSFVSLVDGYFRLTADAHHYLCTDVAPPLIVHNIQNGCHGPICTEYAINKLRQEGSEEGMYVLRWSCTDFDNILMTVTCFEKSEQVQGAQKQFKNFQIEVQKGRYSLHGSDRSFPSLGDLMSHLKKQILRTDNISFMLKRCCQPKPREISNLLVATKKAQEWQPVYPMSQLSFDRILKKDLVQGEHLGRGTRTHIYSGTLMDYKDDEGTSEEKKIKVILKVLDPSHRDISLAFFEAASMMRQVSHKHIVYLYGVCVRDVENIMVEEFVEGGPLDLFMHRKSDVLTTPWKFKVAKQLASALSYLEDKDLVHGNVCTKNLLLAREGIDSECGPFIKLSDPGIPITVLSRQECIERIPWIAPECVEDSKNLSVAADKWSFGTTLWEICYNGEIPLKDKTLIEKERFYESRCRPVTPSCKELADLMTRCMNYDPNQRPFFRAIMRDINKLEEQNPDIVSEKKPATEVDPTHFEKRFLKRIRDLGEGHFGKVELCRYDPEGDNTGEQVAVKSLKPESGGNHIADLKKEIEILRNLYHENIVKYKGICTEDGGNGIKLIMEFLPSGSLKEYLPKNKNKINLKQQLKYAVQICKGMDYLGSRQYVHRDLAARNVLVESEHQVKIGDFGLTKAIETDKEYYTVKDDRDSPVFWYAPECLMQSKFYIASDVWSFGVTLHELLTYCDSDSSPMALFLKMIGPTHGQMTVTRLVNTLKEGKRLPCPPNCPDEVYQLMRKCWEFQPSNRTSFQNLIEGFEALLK
Assay [3] has the same target. The note with it: at 1 µM.
Assay [4] deals with Tyrosine-protein kinase JAK2 (Homo sapiens) (UniProt O60674). The note with it: at 0.1 µM.
For assay [5] the target is unchanged. The note with it: at 1 µM.
In assay [6] the target is T2, Tyrosine-protein kinase JAK3 (Homo sapiens) (UniProt P52333).
T2 sequence (whole entry): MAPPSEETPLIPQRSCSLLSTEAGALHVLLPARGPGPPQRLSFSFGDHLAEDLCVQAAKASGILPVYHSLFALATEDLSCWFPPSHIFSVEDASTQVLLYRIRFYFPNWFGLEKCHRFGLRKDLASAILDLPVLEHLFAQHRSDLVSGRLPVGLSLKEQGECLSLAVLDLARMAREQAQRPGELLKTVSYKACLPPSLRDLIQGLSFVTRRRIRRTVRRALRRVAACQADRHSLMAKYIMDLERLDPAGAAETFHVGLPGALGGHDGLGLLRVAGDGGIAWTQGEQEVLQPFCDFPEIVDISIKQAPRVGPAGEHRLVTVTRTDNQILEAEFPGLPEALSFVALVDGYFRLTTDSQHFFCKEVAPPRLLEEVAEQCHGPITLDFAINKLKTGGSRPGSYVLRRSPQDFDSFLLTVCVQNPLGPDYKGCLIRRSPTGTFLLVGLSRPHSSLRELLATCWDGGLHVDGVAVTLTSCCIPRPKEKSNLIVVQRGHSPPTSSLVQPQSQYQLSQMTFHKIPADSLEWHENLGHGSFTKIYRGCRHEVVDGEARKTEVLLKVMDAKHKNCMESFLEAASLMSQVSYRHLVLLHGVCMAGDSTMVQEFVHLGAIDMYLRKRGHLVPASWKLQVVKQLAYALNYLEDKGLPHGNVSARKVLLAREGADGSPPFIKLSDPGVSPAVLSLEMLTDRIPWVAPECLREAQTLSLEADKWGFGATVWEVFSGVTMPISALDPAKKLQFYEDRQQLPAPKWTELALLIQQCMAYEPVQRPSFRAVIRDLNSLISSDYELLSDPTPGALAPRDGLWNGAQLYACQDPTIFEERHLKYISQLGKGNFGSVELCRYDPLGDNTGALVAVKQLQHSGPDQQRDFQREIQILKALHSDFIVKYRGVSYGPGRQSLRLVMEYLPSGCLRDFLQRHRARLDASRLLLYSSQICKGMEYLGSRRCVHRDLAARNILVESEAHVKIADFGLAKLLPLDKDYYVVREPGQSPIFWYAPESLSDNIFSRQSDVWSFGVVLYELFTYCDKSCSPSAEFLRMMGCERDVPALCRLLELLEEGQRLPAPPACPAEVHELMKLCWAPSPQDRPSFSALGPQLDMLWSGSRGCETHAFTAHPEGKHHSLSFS
The note with it: at 0.1 µM.

Assay [7] addresses T2, Tyrosine-protein kinase JAK3 (Homo sapiens). The note with it: at 1 µM.
Assay [8] has as its target Vascular endothelial growth factor receptor 2 (Homo sapiens) (UniProt P35968). The note with it: at 0.1 µM.
For assay [9] the target is unchanged. The note with it: at 1 µM.
In assay [10] the target is Mast/stem cell growth factor receptor Kit (Homo sapiens) (UniProt P10721). The note with it: at 0.1 µM.
Mast/stem cell growth factor receptor Kit (Homo sapiens), sequence (P10721 whole entry): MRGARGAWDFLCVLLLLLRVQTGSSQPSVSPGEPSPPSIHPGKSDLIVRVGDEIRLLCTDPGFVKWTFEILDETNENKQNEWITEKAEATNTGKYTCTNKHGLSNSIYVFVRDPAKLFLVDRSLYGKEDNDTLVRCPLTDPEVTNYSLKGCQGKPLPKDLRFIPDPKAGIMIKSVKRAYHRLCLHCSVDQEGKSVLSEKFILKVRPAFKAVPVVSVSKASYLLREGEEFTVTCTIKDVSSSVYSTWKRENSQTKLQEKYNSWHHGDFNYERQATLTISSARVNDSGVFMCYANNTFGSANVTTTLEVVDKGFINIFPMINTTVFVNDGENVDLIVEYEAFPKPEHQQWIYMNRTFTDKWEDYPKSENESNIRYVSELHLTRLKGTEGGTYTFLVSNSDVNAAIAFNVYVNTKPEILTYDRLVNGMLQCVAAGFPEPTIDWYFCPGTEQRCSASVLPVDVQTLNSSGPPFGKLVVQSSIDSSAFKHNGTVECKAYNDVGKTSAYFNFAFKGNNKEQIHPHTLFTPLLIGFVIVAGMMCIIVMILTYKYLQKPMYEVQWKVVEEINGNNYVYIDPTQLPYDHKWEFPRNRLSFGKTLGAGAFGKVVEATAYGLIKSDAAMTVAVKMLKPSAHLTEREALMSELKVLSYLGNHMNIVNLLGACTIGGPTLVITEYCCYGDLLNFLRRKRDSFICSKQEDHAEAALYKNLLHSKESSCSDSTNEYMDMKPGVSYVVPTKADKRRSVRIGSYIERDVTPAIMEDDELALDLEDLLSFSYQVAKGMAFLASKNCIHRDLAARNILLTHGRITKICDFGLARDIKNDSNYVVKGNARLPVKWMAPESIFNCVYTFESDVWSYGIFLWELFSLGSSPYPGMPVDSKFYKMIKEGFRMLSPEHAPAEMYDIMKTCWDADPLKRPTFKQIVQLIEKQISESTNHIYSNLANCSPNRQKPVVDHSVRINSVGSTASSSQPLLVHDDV
For assay [11] the target is unchanged. The note with it: at 1 µM.
Assay [12] deals with Mast/stem cell growth factor receptor Kit (Homo sapiens), P10721 [D816V]. The note with it: at 0.1 µM.
Mast/stem cell growth factor receptor Kit (Homo sapiens), P10721 [D816V], sequence (P10721 whole entry D816V): as the sequence (P10721 whole entry) above, with D816V counted along it
Assay [13] shares this test system. The note with it: at 1 µM.
Assay [14] relates to Mast/stem cell growth factor receptor Kit (Homo sapiens), P10721 [T670I]. The note with it: at 0.1 µM.
Mast/stem cell growth factor receptor Kit (Homo sapiens), P10721 [T670I], sequence (P10721 whole entry T670I): as the sequence (P10721 whole entry) above, with T670I counted along it
The test system is the same in assay [15]. The note with it: at 1 µM.
For assay [16], the system named is Mast/stem cell growth factor receptor Kit (Homo sapiens), P10721 [V560G]. The note with it: at 0.1 µM.
Mast/stem cell growth factor receptor Kit (Homo sapiens), P10721 [V560G], sequence (P10721 whole entry V560G): as the sequence (P10721 whole entry) above, with V560G counted along it
Assay [17] shares this test system. The note with it: at 1 µM.
Assay [18] deals with Tyrosine-protein kinase Lck (Homo sapiens) (UniProt P06239). The note with it: at 0.1 µM.
Tyrosine-protein kinase Lck (Homo sapiens), sequence (P06239 2-509 limits assumed): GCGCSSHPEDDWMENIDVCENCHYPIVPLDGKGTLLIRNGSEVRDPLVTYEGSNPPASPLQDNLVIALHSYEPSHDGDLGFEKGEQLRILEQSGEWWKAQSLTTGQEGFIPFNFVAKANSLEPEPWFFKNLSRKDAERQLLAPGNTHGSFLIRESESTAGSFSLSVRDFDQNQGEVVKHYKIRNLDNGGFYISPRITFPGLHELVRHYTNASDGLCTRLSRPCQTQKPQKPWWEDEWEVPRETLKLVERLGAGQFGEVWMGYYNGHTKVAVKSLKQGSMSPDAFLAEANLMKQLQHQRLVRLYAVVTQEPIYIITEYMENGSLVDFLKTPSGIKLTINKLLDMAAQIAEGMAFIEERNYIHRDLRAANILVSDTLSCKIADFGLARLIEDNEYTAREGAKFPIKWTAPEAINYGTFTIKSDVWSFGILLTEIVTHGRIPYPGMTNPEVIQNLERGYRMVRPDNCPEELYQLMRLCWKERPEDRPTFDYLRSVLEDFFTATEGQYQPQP
Assay [19] has the same target. The note with it: at 1 µM.
The target in assay [20] is Leukocyte tyrosine kinase receptor (Homo sapiens) (UniProt P29376). The note with it: at 0.1 µM.
Leukocyte tyrosine kinase receptor (Homo sapiens), sequence (P29376 whole entry): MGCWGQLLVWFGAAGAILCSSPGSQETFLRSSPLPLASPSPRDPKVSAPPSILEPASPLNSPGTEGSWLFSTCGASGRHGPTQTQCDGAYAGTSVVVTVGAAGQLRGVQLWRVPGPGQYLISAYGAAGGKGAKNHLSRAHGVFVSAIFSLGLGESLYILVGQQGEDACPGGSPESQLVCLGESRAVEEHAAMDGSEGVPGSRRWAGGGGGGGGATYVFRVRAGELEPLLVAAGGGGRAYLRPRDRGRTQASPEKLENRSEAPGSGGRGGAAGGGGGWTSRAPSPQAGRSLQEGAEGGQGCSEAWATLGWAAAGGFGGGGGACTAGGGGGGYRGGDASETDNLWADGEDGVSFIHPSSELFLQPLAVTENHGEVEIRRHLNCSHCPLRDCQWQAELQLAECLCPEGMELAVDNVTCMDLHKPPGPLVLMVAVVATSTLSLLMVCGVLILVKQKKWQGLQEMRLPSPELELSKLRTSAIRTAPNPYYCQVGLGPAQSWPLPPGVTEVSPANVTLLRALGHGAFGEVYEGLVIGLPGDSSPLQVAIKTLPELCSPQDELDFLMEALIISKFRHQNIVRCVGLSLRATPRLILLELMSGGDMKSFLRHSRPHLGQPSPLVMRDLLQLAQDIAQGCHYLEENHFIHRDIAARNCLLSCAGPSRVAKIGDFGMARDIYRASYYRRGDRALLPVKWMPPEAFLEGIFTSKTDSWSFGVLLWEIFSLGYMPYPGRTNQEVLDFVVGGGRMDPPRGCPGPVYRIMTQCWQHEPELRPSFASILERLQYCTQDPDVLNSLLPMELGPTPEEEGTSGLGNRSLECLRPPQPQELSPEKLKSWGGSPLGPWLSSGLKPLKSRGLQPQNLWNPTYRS

Vascular endothelial growth factor receptor 2 (Homo sapiens), sequence (P35968 whole entry): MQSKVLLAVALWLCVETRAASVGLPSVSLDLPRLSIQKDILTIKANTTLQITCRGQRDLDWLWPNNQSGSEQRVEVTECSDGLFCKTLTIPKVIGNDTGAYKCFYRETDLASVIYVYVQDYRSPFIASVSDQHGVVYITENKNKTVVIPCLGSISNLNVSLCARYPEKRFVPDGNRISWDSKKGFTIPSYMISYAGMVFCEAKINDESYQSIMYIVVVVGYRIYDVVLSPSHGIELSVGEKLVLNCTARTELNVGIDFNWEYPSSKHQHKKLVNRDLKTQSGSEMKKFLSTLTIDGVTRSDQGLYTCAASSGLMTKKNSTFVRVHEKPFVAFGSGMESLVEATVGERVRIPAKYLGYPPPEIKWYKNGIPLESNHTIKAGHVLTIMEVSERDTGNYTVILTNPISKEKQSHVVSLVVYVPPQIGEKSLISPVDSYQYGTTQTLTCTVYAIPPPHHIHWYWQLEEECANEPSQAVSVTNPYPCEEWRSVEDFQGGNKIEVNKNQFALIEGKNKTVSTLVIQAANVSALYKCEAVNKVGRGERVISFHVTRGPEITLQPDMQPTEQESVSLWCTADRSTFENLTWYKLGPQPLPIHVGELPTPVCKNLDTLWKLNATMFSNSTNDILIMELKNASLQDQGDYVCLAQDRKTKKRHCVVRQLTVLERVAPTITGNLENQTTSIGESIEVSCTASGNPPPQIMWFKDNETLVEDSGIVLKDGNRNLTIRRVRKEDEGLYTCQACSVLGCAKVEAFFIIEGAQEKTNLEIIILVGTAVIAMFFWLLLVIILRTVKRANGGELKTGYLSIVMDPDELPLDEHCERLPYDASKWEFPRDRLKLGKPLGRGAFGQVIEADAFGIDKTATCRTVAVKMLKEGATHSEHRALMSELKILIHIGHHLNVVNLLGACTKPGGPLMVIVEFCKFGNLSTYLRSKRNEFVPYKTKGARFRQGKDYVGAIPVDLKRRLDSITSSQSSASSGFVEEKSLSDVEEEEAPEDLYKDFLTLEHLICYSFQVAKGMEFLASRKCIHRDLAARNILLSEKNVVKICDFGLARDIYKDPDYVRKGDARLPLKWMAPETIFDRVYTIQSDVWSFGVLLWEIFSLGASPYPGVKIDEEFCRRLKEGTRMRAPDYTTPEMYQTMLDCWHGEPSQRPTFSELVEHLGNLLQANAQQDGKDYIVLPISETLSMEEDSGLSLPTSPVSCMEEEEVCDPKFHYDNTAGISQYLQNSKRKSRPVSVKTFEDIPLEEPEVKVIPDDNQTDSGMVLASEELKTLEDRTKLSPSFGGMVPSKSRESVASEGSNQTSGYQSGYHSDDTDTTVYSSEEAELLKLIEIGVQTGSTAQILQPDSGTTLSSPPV

In the case of `NC(=O)c1cccc(Nc2nccc(Nc3cccc(F)c3)n2)c1`, the inhibition – broadly, the drop in the measured response relative to a control, in per cent – is 2.4% in assay [1]; 3.17% in assay [2]; 32% in assay [3]; 2.34% in assay [4]; 46.6% in [5]; -1.62% in [6]. Further, the inhibition in [7] was 2.72%; in [8] it was 5.1%; in [9], 44.7%; in assay [10] it was 42.5%; in [11], 82.6%; in assay [12], -0.14%. In addition, the inhibition in [13] was 2.14%; in assay [14], 0.52%; in assay [15], 7.62%; in assay [16] it was 2.06%; in [17], 32.6%; in assay [18], 2.44%. For the same compound, the inhibition amounted to 15% in assay [19] and 0.75% in assay [20].
Take `FC(F)(F)c1ccc(-c2nn3ncccc3c2-c2ccnc(Nc3ccc4c(c3)OCCO4)n2)cc1`: the inhibition in assay [1] was 4.7%; in assay [2], 7.49%; in assay [3], 24.3%; in assay [4], -0.67%; in assay [5], -0.89%; in assay [6], 6.03%. The inhibition in [7] is 4.36%; in assay [8], -0.31%; in assay [9], 9.68%; in assay [10], 6.76%; in [11] it was 41.4%; in assay [12], -0.4%. Besides, the inhibition turned out to be 4.93% in assay [13]; 0.89% in assay [14]; 6.31% in assay [15]; 9.1% in [16]; 21.1% in assay [17]; 6.41% in assay [18]. Besides, the inhibition came out at 42.5% in assay [19] and 1.18% in [20].
On to `COc1cc(/C=N/Nc2ncnc3c2cnn3C(C)C)ccc1O`, for which the inhibition in assay [1] is 5%; in assay [2] it was 2.44%; in [3], 14.2%; in [4], 0.62%; in assay [5], 0.55%; in assay [6] it was 0.75%. Besides, the inhibition in assay [7] is 3.25%; in [8], 4.03%; in [9], 19.8%; in [10], 8.94%; in assay [11], 53.3%; in [12], -1.37%. For the same compound, the inhibition in assay [13] is 4.07%; in assay [14], 3.16%; in [15], -0.48%; in assay [16], 1.9%; in [17], 7.86%; in assay [18], 16.7%. In addition, the results for the inhibition in [19] and in assay [20] were 52.8% and 1.55%, respectively.
With `CCS(=O)(=O)c1ccc(OC)c(Nc2ncc(-c3cccc(OC)c3)o2)c1`, the inhibition is 5.9% in [1]; -0.79% in assay [2]; -4.39% in assay [3]; 0.87% in [4]; 1.58% in assay [5]; -1.19% in assay [6]. The inhibition in assay [7] turned out to be 5.85%; in assay [8] it was 48.4%; in assay [9], 73.2%; in [10] it was 73.4%; in [11], 97%; in assay [12], 0.77%. The inhibition was 7.53% in assay [13]; 10.8% in assay [14]; 67.6% in assay [15]; 3.11% in assay [16]; 38.3% in [17]; 11.7% in assay [18]. The inhibition in [19] amounted to 47.6%; in [20], 1.67%.
As to `CCn1c(-c2nonc2N)nc2c(C#CC(C)(C)O)nc(OCCNC)cc21`, the inhibition was 0.12% in [1]; 1.27% in assay [2]; 2.83% in assay [3]; 2.5% in assay [4]; 3.3% in assay [5]; -2.54% in assay [6]. Also, the inhibition is -0.89% in assay [7]; 16.2% in assay [8]; 64.8% in assay [9]; 4.99% in assay [10]; 6.66% in [11]; 4.65% in assay [12]. Besides, the inhibition in assay [13] is 3.95%; in [14], 0.61%; in assay [15], 3.65%; in [16] it was -4.02%; in assay [17], 4.6%; in [18] it was 2.55%. In addition, the inhibition is 2.44% in assay [19] and 5.09% in assay [20].
Turning to `OCc1ccc(-c2nc(-c3ccccn3)c(-c3ccc4c(c3)OCO4)[nH]2)cc1`, the inhibition in [1] was 2.5%; in [2], 3.55%; in assay [3], 3.24%; in assay [4], 2.17%; in [5], 3.4%; in assay [6], -1.9%. Besides, the inhibition in assay [7] turned out to be 0.74%; in [8], 7.67%; in assay [9], 6.53%; in assay [10], 13.1%; in assay [11] it was 3.32%; in [12] it was 4.26%. Further, the inhibition in assay [13] is 1.86%; in assay [14] it was 3.18%; in assay [15] it was 0.71%; in [16], -1.45%; in assay [17], 2.83%; in [18] it was 4.57%. The inhibition stood at 6.53% in assay [19] and 3.45% in assay [20].
